Bead autofluor: flagged as autofluorescent in microsphere protease counterscreen; compound autofluorescence counterscreen, microsphere flow cytometry; active compounds read high; actives 3.1% (n = 360,000); fluorescence intensity (concentration not given with the values); in the data active = fluorescence intensity above about 16000; inconclusive = no clear call, values can overlap the other calls
MazEF act: MazEF (E. coli) toxin RNase activation; P0AE70; FAM/BHQ RNA-DNA oligo cleavage fluorescence, 5 h; activation, % at 20 µM; actives 0.32% (n = 350,000); AID 504720; in the data active = activation above about 50%
Target sequence (P0AE70 whole entry, looked up): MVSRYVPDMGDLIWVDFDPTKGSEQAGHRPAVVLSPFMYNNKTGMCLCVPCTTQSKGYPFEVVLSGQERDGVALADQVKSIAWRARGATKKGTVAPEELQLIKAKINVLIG
Anthrax LF inh2: blocks Bacillus anthracis lethal factor protease; P15917; multiplex microsphere protease cleavage assay, LF; inhibition, % at 10 µM; actives 0.12% (n = 360,000); AID 588501; note: plate controls were buffer without enzyme for full effect and enzyme alone for no effect
BoNT A protease: inhibitors of Botulinum neurotoxin A light chain protease; multiplex microsphere protease substrate cleavage, flow cytometry; AID 588499; inhibition, % at 10 µM; actives 0.17% (n = 360,000); note: plate controls were buffer without enzyme for full effect and enzyme alone for no effect
BoNT-F LC inh: blocks Botulinum neurotoxin F light chain protease | actives 0.22% (n = 360,000) | inhibition, % at 10 µM | Multiplex microsphere protease cleavage assay, flow cytometry | AID 588497; in the data active = inhibition above about 35%, passing the limit was not always enough; inconclusive = no clear call, values can overlap the other calls; note: plate controls were buffer without enzyme for full effect and enzyme alone for no effect
An asterisk follows results filed as active; ? = inconclusive; / = no result shown; + = active, no number. Most compounds without a hit are left out; they make up all but 3.7% or so of the library. Cut-off read from the data, not from the text of the source, unless noted: active = inhibition above about 30%; inconclusive = no clear call, values can overlap the other calls; inactive = below that.

SMILES	Bead autofluor	MazEF act	Anthrax LF inh2	BoNT A protease	BoNT-F LC inh
CC1CCCCC1NC(=O)COC(=O)c1ccc(S(=O)(=O)NCc2ccco2)cc1 (stereo not drawn)	21167*	5	-7	4	6
CC(=O)c1cc(NC(=O)c2ccc(Cl)cc2)c(=O)oc1/C=C/N(C)C	25493*	-342	2	?	1
CCCNC(=O)C1(C)CCCN(Cc2ccc3c(c2)OCO3)C1 (stereo not drawn)	3823	/	-6	0	6
O=C(NCc1cccs1)c1cc(-c2cccs2)on1	22229*	2	-1	4	6
COC(=O)Nc1ccc(=O)n(Cc2c(Cl)cccc2Cl)c1	23829*	-6	-2	-1	-7
O=[N+]([O-])c1ccc(/C=N/Nc2nc(N3CCCCC3)nc(N3CCCCC3)n2)o1	21202*	7	11	4	2
CC(C(=O)NC(=O)NC1CCCCC1)N1CCN(C(c2ccccc2)c2ccccc2)CC1 (stereo not drawn)	16823*	0	-7	-2	-7
O=C1CCC[C@@H]2Cc3nc4ccc(Cl)cc4cc3[C@@H]3CCN1[C@H]23	3831	4	1	0	-3
CCn1c2ccccc2c2nc3ccccc3nc21	8426	1	-5	18	0
COc1cc(/C=C2/SC(=S)N(CC(=O)Nc3cccnc3)C2=O)cc(OC)c1OC	2639	20	15	31*	30
CCCCN(CCCC)CC1OCc2ccccc2CO1	20889*	-8	2	-1	-1
COc1ccc(C2=NN(C(=O)c3cccc([N+](=O)[O-])c3)C(c3cccc([N+](=O)[O-])c3)C2)cc1 (stereo not drawn)	19134*	3	0	1	-2
Cc1nc2ccc(C(=O)OCc3ccccc3Br)cc2nc1C	5996	60*	-3	0	-2
CCN(CC)c1ccc(/C=c2\sc3nnc(-c4ccccc4Cl)n3c2=O)cc1	9724	-183	80*	176*	125*
Cn1c(-c2sc(=S)n(-c3ccccc3)c2N)nc2ccccc21	5319	22	-3	1	-4
COCC(=O)Nc1ccc2c(c1)[C@@H]1C[C@H](CC(=O)OC)O[C@H](CO)[C@@H]1O2	4639	8	-2	-1	-6
COc1ccc(NC(=O)CC(Cc2ccccc2)C(=O)O)cc1 (stereo not drawn)	22709*	-11	-3	0	0
O=C(CSc1nnc2scc(-c3ccccc3)n12)NCc1ccc2c(c1)OCO2	5416	-10	1	0	-2
CCOC(=O)C1CCCN(C(=O)N2CCOCC2)C1 (stereo not drawn)	19919*	-1	-2	?	-1
Cn1c(=O)c2c(-c3ccccc3)n(-c3cccc(O)c3)cc2n(C)c1=O	6107	/	-12	-1	-14
CCCc1ccc(Oc2cc(C)nc(N3CCOCC3)n2)cc1	2445	-2	-3	0	4
CCOc1ccc2c(c1)n(CO)c(=S)n2CO	22336*	9	-4	?	2
COCCn1nnnc1CN(Cc1ccco1)Cc1cc2cc3c(cc2[nH]c1=O)OCO3	23147*	-1	0	0	-1
COc1ccc(Nc2oc(COc3ccc(Cl)cc3)nc2C#N)cc1	4659	5	-8	-1	6
CN(Cc1ccccc1)C(=O)c1ccc(NC(=O)Cc2ccc(NC(=O)C3CCCN(C(=O)C4CC4)C3)cc2)cc1 (stereo not drawn)	3909	-7	-4	-1	-5
SMILES	Bead autofluor	MazEF act	Anthrax LF inh2	BoNT A protease	BoNT-F LC inh
C=CCNC(=O)c1ccc(OC)cc1	4071	-2	0	-3	?
COc1cc(-c2nc3cc(C)ccn3c2NC2CCCCC2)ccc1-c1ccc(C(C)=O)cc1	23646*	-19	-3	-3	18
CN1OC[C@@H]2CN(S(=O)(=O)c3cccc(C(F)(F)F)c3)[C@H](c3ccc(N4CCCCC4)cc3)C[C@@H]21	5731	/	-6	-2	0
CC(NC(=O)C1CCN(C(=O)Nc2ccccc2)CC1)c1ccccc1 (stereo not drawn)	5842	-6	0	0	0
CC(=O)c1cccc(NC(=O)CSc2nnc(-c3ccc(S(=O)(=O)N4CCCC4)cc3)o2)c1	21749*	-3	1	1	4
CCOC(=O)c1ccc(NC(=O)CCn2nnc3ccccc32)cc1	3894	1	3	1	-1
Cn1c(=O)c2c(nc(NCCCO)n2Cc2cccc(Br)c2)n(C)c1=O	18885*	6	-1	?	4
O=C(Nc1cccc(Oc2ccccc2)c1)C1Cc2c(-c3ccc4c(c3)OCO4)ccnc2O1 (stereo not drawn)	4811	/	3	-1	-14
CCOC(=O)C1=C(O)CCn2c1nc1ccccc12	19422*	-7	-7	9	11
COc1ccccc1-c1nnc2sc(COc3ccccc3)nn12	20024*	4	-12	8	11
O=C(CNC(=O)C1CCCCC1)NC1CCCCC1	3645	11	4	1	?
O=C(/C=C/Nc1ccc([N+](=O)[O-])cc1Br)c1cccc2ccccc12	2150	6	18	38*	-4
Cc1cc(C)nc(N2CCCC(C(=O)NCc3cccs3)C2)n1 (stereo not drawn)	21442*	-2	-4	3	3
CN(CC(=O)N1CCCCCC1)S(=O)(=O)c1ccc(Br)cc1	3462	2	-17	2	?
O=C(Nc1ccon1)c1nc[nH]c1C(=O)N1CCN(c2ccccc2)CC1	4795	4	2	-1	0
Cc1nn(-c2ccccc2)c(C)c1C(=O)OCC(=O)NC12CC3CC(CC(C3)C1)C2	22484*	1	-1	2	2
Cc1ccc(-n2c(N)c(C(=O)NCc3ccco3)sc2=S)cc1	2957	-6	-6	-1	3
COC(=O)CCCCC1SCC(NC(=O)c2ccccc2)C1Cl (stereo not drawn)	2278	11	7	0	8
O=C1Cc2ccccc2C(c2ccccc2)N1 (stereo not drawn)	13352	4	-2	-4	-22
Cc1cc(C)n(C(=O)c2ccc(C)c(S(=O)(=O)N3CCCCC3)c2)n1	16992*	4	0	-2	0
CCc1ccc(CNCCSc2nnnn2C)cc1	23525*	9	-1	-1	-6
CCn1c(=O)cc(SCC(=O)NCCN2CCN(Cc3ccccc3)CC2)c2ccccc21	22769*	-1	-4	?	0
COc1cc(C(=S)N2CCCC2)ccc1O	20063*	-1	0	2	2
Nn1c(SCC(=O)Nc2ccc3c(c2)OCO3)nnc1-c1ccccc1	3160	-3	-36	45*	57*
COc1ccc(C(=O)NCc2ccccc2OC)cc1	21799*	2	-4	6	2
CC(C)c1ccc(NC(=O)C2Cc3c(-c4ccco4)ccnc3O2)cc1 (stereo not drawn)	4183	/	0	-1	-9

From PubChem BioAssay
